# ELG1 genotox: inducers of genotoxicity in HEK293T ELG1-luciferase cells. HEK293T ELG1-luciferase reporter, luminescence, 16 h. Potency, µM (titrated, usually from 46 µM), inactives show at the highest dose activity change, positive = activation, most hits filed as activators. actives 1.3% (n = 330,000). AID 504466; further: % of control where 0% means no effect; nearly all actives have a fitted effect of over 60% in size
#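 Step 1: seed 2,000 HEK293T ELG1-luciferase cells per well. Step 2: add compound or DMSO, incubate 16 hr at 37 °C. Step 3: ONE-Glo, 30 min at room temperature, read luminescence.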
# NPC1 promoter act: activates the NPC1 promoter | Huh7 NPC1 promoter luciferase reporter, 24 h | Potency, µM (titrated, usually from 9.22 µM), inactives show at the highest dose activation, actives largely listed as activators | actives 2.4% (n = 320,000) | AID 485313; further: % of control where 0% means no effect; nearly all actives have a fitted effect of over 60% in size
#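 Huh7 reporter cells (NPC1 promoter driving luciferase) are dosed with compound for 24 h at 37 °C, 5% CO2; luciferase detection reagent is then added and luminescence measured after 10 min at ambient temperature.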
# SMN2 splice enh: SMN2 splice variant enhancement; Potency, µM (highest dose often 46.1 µM), for inactives: at the highest dose activity change, positive = activation, usual class: activators; actives 2.8% (n = 210,000); HEK293 SMN2-luciferase splicing reporter, luminescence, 30-36 h; AID 1458; further: % of control where 0% means no effect; nearly all actives have a fitted effect of over 55% in size
#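 HEK293 cells carry an SMN2 minigene-luciferase reporter in which exon 7 inclusion puts luciferase in frame. Cells were seeded at 2000 cells/well, attached for 10-12 hours, then exposed to compounds for 30-36 hours at 37C before ONE-Glo luminescence.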
# Rab9 prom act: activators of Rab9 promoter. Potency, µM (highest dose often 9.22 µM), for inactives: at the highest dose activation, negative = inhibition, actives largely listed as activators. actives 2.8% (n = 320,000). Huh7 Rab9 promoter-luciferase reporter, luminescence, 24 h; further: % of control where 0% means no effect; nearly all actives have a fitted effect of over 60% in size
#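 Huh7 reporter line, Rab9 promoter upstream of luciferase. Compound exposure 24 h at 37 °C in reduced-serum medium with 10% FBS. Read-out: luminescence.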
# ELG1 DNA repair: blocks ELG1-dependent DNA repair in HEK293T cells; HEK293T ELG1-luciferase reporter, luminescence, 16 h; DNA damage induced by 5-fluorouridine; Potency, µM (top dose mostly 46.1 µM), without a hit: top-dose activity change, negative = inhibition, usual class: inhibitors; actives 2.3% (n = 330,000); AID 504467; further: on the % scale 0 is the no-effect control and ±100 the full control effect; nearly all actives have a fitted effect of over 55% in size
#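 In this reporter screen, reduction of luminescence relative to DMSO vehicle indicated activity. Compounds and 5-fluorouridine were added together to 2,000 cells per well, incubated for 16 hr at 37 °C, then developed with ONE-Glo.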
# FLuc counter: counter-screen for miR-21 project: firefly luciferase inhibitors or activators; purified FLuc, Km substrates, luminescence inhibition; actives 6.9% (n = 360,000); P08659; Potency, µM (titrated, usually from 57.5 µM), for the others: top-dose activity change, negative = inhibition, hits mostly inhibitors; AID 588342;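 further: plate controls were vehicle for no effect and reference inhibitor for full effect; nearly all actives have a fitted effect of over 55% in size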
# Target sequence (P08659 whole entry, looked up): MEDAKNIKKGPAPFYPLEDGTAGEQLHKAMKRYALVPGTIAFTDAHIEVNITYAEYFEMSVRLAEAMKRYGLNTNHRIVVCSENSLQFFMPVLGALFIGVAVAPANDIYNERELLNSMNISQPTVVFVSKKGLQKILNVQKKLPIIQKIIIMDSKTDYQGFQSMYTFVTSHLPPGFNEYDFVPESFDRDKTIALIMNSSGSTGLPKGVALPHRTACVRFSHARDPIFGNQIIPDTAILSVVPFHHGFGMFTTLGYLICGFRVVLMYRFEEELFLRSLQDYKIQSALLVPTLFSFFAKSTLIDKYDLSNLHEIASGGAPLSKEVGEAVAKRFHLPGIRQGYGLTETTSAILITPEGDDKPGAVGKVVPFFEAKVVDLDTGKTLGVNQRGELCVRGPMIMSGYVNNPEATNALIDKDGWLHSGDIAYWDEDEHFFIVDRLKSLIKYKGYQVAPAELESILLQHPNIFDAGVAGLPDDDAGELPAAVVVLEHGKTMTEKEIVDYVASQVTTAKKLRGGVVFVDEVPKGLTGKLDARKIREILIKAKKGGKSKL
#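 Purified P. pyralis luciferase, 10 nM final, with Km-level 10 uM D-luciferin and 10 uM ATP in 50 mM Tris acetate pH 7.5, 10 mM Mg acetate, 0.01% Tween-20, 0.05% BSA; 6-point qHTS titration about 60 µM downward; luminescence read.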
# Starred values were filed as active, the others as inactive; ? = inconclusive; · = no result shown; [ ] = remark or other dose. Compounds with a hit are over-represented: about 9.2% of the library has one in this group of screens. The call rests on the fitted dose curve; in most records, active means well fitted curve in the direction sought with a large enough effect; inconclusive means small, poorly fitted or top-dose-only effect, or another doubt; inactive means no such curve, though single readings can be large; an effect the other way counts as inactive or inconclusive. Potency means the concentration at half of the fitted maximal effect.
SMILES,ELG1 genotox,NPC1 promoter act,SMN2 splice enh,Rab9 prom act,ELG1 DNA repair,FLuc counter
CS(=O)(=O)Nc1cccc(-c2cnc3ccccc3n2)c1,?,3.16µM*,·,4.47µM*,?,19µM*
C#CCn1c(=NC(=O)c2cccs2)sc2cccc(OC)c21,?,0.8%,-14.3%,29.6%,-8.6%,?
O=c1[nH]c(SCc2cccc([N+](=O)[O-])c2)nc2nc[nH]c12,·,·,-0.4%[9.22 µM],·,·,·
COc1ccc(S(=O)(=O)N/N=C(/C)c2cccc(NC(=O)c3ccccc3Cl)c2)cc1,-3.2%,-2.7%,-3.3%,-0.5%,-14.0%,26.9µM*
Cc1cccc(Nc2nc(-c3ccc(O)cc3O)cs2)n1,?,3.16µM*,·,3.98µM*,?,13.5µM*
CC(C)(C)OC(=O)N1CCC(c2c(C(=O)N3CCN(C(=O)c4ccco4)CC3)cnn2-c2ccccc2Cl)CC1,·,·,·,·,·,-4.5%
CC(=O)c1ccc(N/C=C/C(=O)c2ccc(Br)cc2)cc1,6.51µM*,2.82µM*,·,3.98µM*,?,-4.6%
CC(OC(=O)Cc1c[nH]c2ccccc12)C(=O)N(C)c1ccccc1 (configuration not stated),-3.0%,-0.1%,·,-8.3%,?,-0.2%
CCCN1Cc2cccc(C(=O)Nc3ccc(CN4CCCC4)cc3)c2C1=O,1.3%,0.4%,-2.2%,-16.8%,16.1%,16.9µM*
c1ccc(COc2ccc(Nc3ncnc4nc[nH]c34)cc2)cc1,?,?,0.1%,?,?,10.7µM*
COc1cc(C(=O)NC(=S)N(CCc2ccccc2)CCc2ccccc2)cc(OC)c1OC,-8.7%,-8.2%,-59.9%,-13.5%,18.4µM*,0.2%
Cc1cc(C)cc(NC(=O)Cn2c(=O)n(-c3cc(C)cc(C)c3)c(=O)c3oc4ccccc4c32)c1,·,·,·,·,·,-9.4%
Cc1nnc(N/N=C/c2ccc(-c3ccccc3F)o2)n1N,?,28.0%,·,?,?,21.3µM*
CCN(CC)c1ccc2cc(C(N)=O)c(=N)oc2c1,?,2.6%,17.4%,11.6%,?,23.9µM*
COc1ccc(OCC(=O)Nc2ccc(NC(=O)c3cccs3)cc2)cc1,12.2%,1.0%,·,2.8%,?,4.4%
N[C@@H]1C(O)OC(CO)C(O)C1O (some centres not stated),·,·,-2.7%,·,·,·
O=C(NCCc1ccccc1)C(c1cccs1)N(C(=O)CCl)c1ccc(Cl)cc1 (configuration not stated),-17.5%,-39.5%,-66.9%,-46.0%,18.4µM*,-1.2%
CCC(=O)C1CCCN(C(=O)CCc2nnc(C3(c4ccc(Cl)cc4)CCC3)o2)C1 (configuration not stated),?,?,·,?,?,13.5µM*
COc1ccc(S(=O)(=O)N2CCCCC2)cc1NS(=O)(=O)c1ccc(CNC(C)=O)cc1,0.6%,·,·,·,14.6%,·
O=C(N/N=C/c1ccccc1O)c1ccc2c(c1)OCO2,14.6µM*,?,·,-17.0%,?,2.69µM*
O=C(N/N=C/C=N/NC(=O)c1ccco1)c1ccco1,-11.7%,-0.5%,·,1.1%,-12.2%,-14.6%
c1ccc2c3c(cc(N4CCOCC4)c2c1)OC1(N2CCOCC2)CCCCC1O3 (configuration not stated),-14.8%,0.6%,22.4µM*,3.2%,?,0.2%
Cc1c(/C=N/NC(=O)c2ccc3c(c2)OCO3)cnn1C,2.7%,0.9%,-2.8%,1.5%,5.3%,?
CCCC1=NN(c2ccc([N+](=O)[O-])cc2)C(=O)/C1=C/N(C)C,12.7%,18.3%,28.5%,1.1%,?,10.7µM*
CC(C)(C)OC(=O)N1CCCC(C(=O)Nc2ccc(C(=O)N3CCCC3)cc2)C1 (configuration not stated),1.0%,·,·,·,-1.3%,·
SMILES,ELG1 genotox,NPC1 promoter act,SMN2 splice enh,Rab9 prom act,ELG1 DNA repair,FLuc counter
CCC(=O)N1c2ccc(S(=O)(=O)NCc3ccccc3)cc2CC1C (configuration not stated),0.2%[9.26 µM],-2.4%,·,-3.9%,-2.9%,-0.6%
COc1ccc(-c2nc3ccccc3s2)cc1NC(=O)c1ccc(C#N)cc1F,·,·,-5.0%,·,·,-2.0%
Cc1nn(C)c(C)c1Nc1ccc(N2C(=O)C3CC=CCC3C2=O)cc1[N+](=O)[O-] (configuration not stated),-3.7%,-12.7%,-67.3%,-9.8%,0.0%,-2.1%
COC(=O)C1=C(C)N(C)C(=O)NC1c1cccc2ccccc12 (configuration not stated),0.0%,0.3%,·,1.8%,-23.3%,-0.8%
COc1ccccc1C(C)NC(=O)CN(C)CC(=O)Nc1c(C)cccc1C (configuration not stated),-1.7%,-4.0%,·,0.2%,-0.2%,3.3%
CSc1ccc(-c2ccco2)nn1,?,?,·,3.16µM*,?,?
Cc1c(C(=O)NC2CC2)oc2ccccc12,1.7%,-3.9%,·,-1.6%,?,?
Cc1noc(C)c1C(=O)Nc1nc2ccc(F)cc2s1,?,1.58µM*,·,3.16µM*,?,4.26µM*
COc1ccc2c(c1)Cc1sc(NC(C)=O)nc1-2,8.2µM*,1µM*,5.62µM*,0.794µM*,?,4.78µM*
CC(=O)c1sc(NC(=O)c2ccco2)nc1-c1ccccc1,14.6µM*,?,27.6%,?,?,10.7µM*
O=C(NCCc1ccc(F)cc1)Nc1ccc2c(c1)OCO2,13.5%,?,·,2.82µM*,?,?
S=C(Nc1ccc(Cl)c(Cl)c1)NC1CCCCC1,-4.0%,8.7%,?,13.0%,?,?
COc1ccc(-c2cc3nc4ccccc4n3c(N)c2C#N)cc1,13.8%,1.78µM*,·,2µM*,?,?
CCCCCOc1ccc(C(=O)CCC(=O)NC(C)c2ccc(S(N)(=O)=O)cc2)cc1 (configuration not stated),-1.7%,·,·,·,?,·
COc1ccc(-c2cc(-c3ccc(OC)c(OC)c3)n[nH]2)c(O)c1,5.8µM*,?,22.4µM*,?,?,5.36µM*
O=C(c1coc2ccc(O)cc12)C1CC1,0.2%,-2.7%,-4.6%,3.5%,13.5%,-19.4%
COc1ccc(-c2ccc(NS(=O)(=O)c3ccc([N+](=O)[O-])cc3)cc2)nn1,-2.3%,-0.6%,·,-1.5%,-8.4%,-0.5%
Cc1ccc(-c2cc(C(=O)NCCc3ccccc3)c3c(-c4ccc(C)cc4)[nH]nc3n2)cc1,·,·,·,·,·,-19.4%
O=C(COC(=O)c1ccccn1)c1ccc([N+](=O)[O-])cc1,-0.7%,-9.6%,·,2.7%,0.2%,?
CCOC(=O)c1cnc2c(C)cccc2c1NCCc1ccc(OC)c(OC)c1,-25.5%,-1.5%,-65.4%,-11.9%,23.1µM*,-3.9%

# Compound activity as filed in PubChem BioAssay.
